# Results filed as inconclusive are left out. A call without a number means that no potency is given here. Calls of active or inactive are those of the source. Calls follow the shape of the dose curve; as a rule, active = well fitted cell-killing curve with a large enough effect; inconclusive = small, poorly fitted or top-dose-only effect; inactive = flat fitted curve, though single readings scatter.
# Assay: qHTS of pediatric cancer cell lines to identify multiple opportunities for drug repurposing: Primary screen for Rh18 cells (AID 1347102); also: nearly all actives have a fitted effect of over 65% in size
# Settings: Rh18 rhabdomyosarcoma viability, CellTiter-Glo luminescence, 48 h; series mostly up to 46 µM
# Source text: Drug repurposing or repositioning has been offered as a strategy for drug development in oncology programs. This approach has special potential for childhood cancers and other rare or orphan diseases, where the expected return on new drug development has been a disincentive to pharmaceuticals.
# In this project we exploit the poly-pharmacology of drugs to discover new indications via phenotypic screening of a panel of 19 well-characterized cell lines derived from solid tumors seen in children and adolescents. The goal is to identify approved drugs with previously unrecognized anticancer properties that has the potential to reveal new mechanisms and biological processes involved in carcinogenesis or drug resistance. We employed a titration-based paradigm (quantitative high-throughput screening or qHTS), where all compounds were tested at multiple concentrations for their effect on cell viability. Concentration-response curves (CRCs) were derived directly from the primary screen, and both potency and efficacy values were used to identify compounds with robust bioactivity profiles. We screened the NIH Chemical Genomics Center (NCGC) Pharmaceutical Collection (NPC) and Mechanism Interrogation Plate (MIPE) small molecule collections of approved and investigational compounds against these cell lines; and measured metabolically active cells after 48 hours of compound treatment as a proxy for cell viability.
# Assay Submitter: Nathalia J. Martinez, National Center for Advancing Translational Sciences, National Institutes of Health, Rockville, MD, USA; email: natalia.martinez@nih.gov
# [1] Shen, M et al. Quantitative high-throughput phenotypic screening of pediatric cancer cell lines identifies multiple opportunities for drug repurposing. Oncotarget 2017 Dec 19;9(4):4758-4772. PMID 29435139.
# The cells were obtained from University of North Carolina (UNC), Pediatric Preclinical Testing Program (PPT), and Coriell Institute (CI).
# qHTS cell viability assay:
# Cells were assayed in growth media at a density of 500-1,000 cells/well. Five microliters of cells were dispensed into 1,536-well, white, solid-bottom, TC-treated plates (Greiner Bio One) using a multidrop dispenser and incubated at 37 degrees C, 5% CO2, under a humidified atmosphere for 5 hours. Twenty-three nanoliters of compounds and controls (neutral control DMSO or positive control bortezomib at final concentration of 2.3 µM) were subsequently transferred by Kalypsys pintool. For primary screens, the MIPE collection was tested at 11-point dilutions (final concentrations range from 0.78 nM to 46 µM) and the NPC collection at 8-point dilutions (final concentrations range from 0.59 nM to 46 µM). Compounds tested in follow-up screens were assayed at 11-point dilutions. Cells were incubated for 48 hours, followed by addition of 3 µL of CellTiter-Glo (Promega). After a 15 min incubation at room temperature, samples were analyzed for luminescence intensity using a ViewLux High-throughput CCD imager equipped with clear filters.
# Potency is read from the fitted curve at half-maximal effect.
row,Structure (SMILES),Potency
1,C[C@]12CCC3c4ccc(O)cc4CCC3C1CCC2=O (stereo not given in full),inactive
2,CNC(=O)c1ccc2cc(C3(O)CCn4cncc43)ccc2c1 (stereo not given),inactive
3,CCOC(=O)O[C@]1(C(=O)OCCl)CC[C@@H]2[C@H]3CCC4=CC(=O)C=C[C@]4(C)[C@@H]3[C@@H](O)C[C@@]21C,inactive
4,O=C(O)C(O)Cc1ccc(O)c(O)c1 (stereo not given),inactive
5,Cc1cccc(C)c1OCC(C)N (stereo not given),inactive
6,c1cc(-c2sc(-c3ccncc3)c(-c3ccncc3)c2-c2ccncc2)ccn1,inactive
7,Cc1cccc(Nc2nc(-c3ccncc3)cs2)c1,inactive
8,O=C(O)c1cc(-c2ccccc2)nc2ccccc12,inactive
9,COc1cc(NC(=O)c2ccc(-c3ccc(Cl)cc3)o2)cc(OC)c1,inactive
10,Cn1cc(C=C2C(=O)Nc3cccnc32)c2ccccc21,inactive
11,COC(=O)[C@@H]1[C@H]2C[C@H]3c4[nH]c5ccccc5c4CCN3C[C@@H]2CC[C@@H]1O,inactive
12,COc1ccc(-c2nc(N3CCOCC3)c3sc(CN(C)c4ncc(C(=O)NO)cn4)cc3n2)cn1,0.001 µM (active)
13,CC(=O)CCCCn1c(=O)c2c(ncn2C)n(C)c1=O,inactive
14,N#CC1(c2ccc(NC(=O)c3cccnc3NCc3ccncc3)cc2)CCCC1,inactive
15,C[C@H]1[C@H](NC(=O)C(=NOC(C)(C)C(=O)O)c2csc(N)n2)C(=O)N1S(=O)(=O)O,inactive
16,CCc1ccc(C=C2SC(=S)NC2=O)cc1,inactive
17,NC(=O)[C@@H](CCC(F)(F)F)N(Cc1ccc(-c2ncon2)cc1F)S(=O)(=O)c1ccc(Cl)cc1,inactive
18,COC(=O)N[C@H](C(=O)N1CCC[C@@H]1c1ncc(-c2ccc(-c3ccc(-c4cnc([C@@H]5CCCN5C(=O)[C@@H](NC(=O)OC)C(C)C)[nH]4)cc3)cc2)[nH]1)C(C)C,23.5 µM (active)
19,CCOC1OC(=O)C[C@H]1NC(=O)[C@@H]1CCCN1C(=O)[C@@H](NC(=O)c1ccc(N)c(Cl)c1)C(C)(C)C (stereo not given in full),inactive
20,COC1CCC(N(C(=O)C2CCC(C)CC2)c2cc(C3=CCCCC3)sc2C(=O)O)CC1 (stereo not given),inactive

row,Structure (SMILES),Potency
1,N#C[C@H]1C[C@H]2C[C@@H]2N1C(=O)[C@@H](N)C12CC3CC(CC(O)(C3)C1)C2,inactive
2,C[C@H](NC(=O)C(=O)Nc1ccccc1C(C)(C)C)C(=O)N[C@@H](CC(=O)O)C(=O)COc1c(F)c(F)cc(F)c1F,inactive
3,COc1cc2c(cc1OC)CN(CCc1ccc(NC(=O)c3cc(OC)c(OC)cc3NC(=O)c3cnc4ccccc4c3)cc1)CC2,inactive
4,CC=CC[C@@H](C)C(=O)[C@H]1C(=O)N[C@@H](C(C)C)C(=O)N(C)CC(=O)N(C)[C@@H](CC(C)C)C(=O)N[C@@H](C(C)C)C(=O)N(C)[C@@H](CC(C)C)C(=O)N[C@@H](C)C(=O)N[C@H](C)C(=O)N(C)[C@@H](CC(C)C)C(=O)N(C)[C@@H](CC(C)C)C(=O)N(C)[C@@H](C(C)C)C(=O)N1C,inactive
5,CC(C)C[C@H](CC(=O)O)C(=O)N[C@@H](Cc1c[nH]c2ccccc12)C(=O)N[C@@H](C)c1ccccc1,inactive
6,C=C1C(=O)OC(CCCCCCCC)C1C(=O)O (stereo not given),inactive
7,CC1CCC(C(=O)N(c2cc(C#CC(C)(C)C)sc2C(=O)O)C2CCC(O)CC2)CC1 (stereo not given),inactive
8,CC(C)n1cnc2c(NCCCCCCNC(=O)OC(C)(C)C)nc(NCCO)nc21,inactive
9,NC1CCC(Nc2nc(Nc3ccc(C(=O)N4CCCCC4)cc3)c3ncn(-c4cccc(F)c4)c3n2)CC1 (stereo not given),inactive
10,NC1=N[C@@]2(c3cc(NC(=O)c4ccc(F)cn4)ccc3F)COC[C@@H]2CS1,inactive
11,CC[C@H]1OC(=O)[C@H](C)[C@@H](O[C@H]2C[C@@](C)(OC)[C@@H](O)[C@H](C)O2)[C@H](C)[C@@H](O[C@@H]2O[C@H](C)C[C@H](N(C)C)[C@@H]2O)[C@](C)(O)C[C@@H](C)CN(C)[C@H](C)[C@@H](O)[C@]1(C)O,inactive
12,O=C(Nc1ccccc1Br)N[C@@H]1CCN(c2ccc(C(F)(F)F)cn2)C1,inactive
13,Cc1ccc(C(=O)Nc2cccc(C(F)(F)F)c2)cc1Nc1nc(-c2cccnc2)nc2c1cnn2C,20.9 µM (active)
14,CCC(CC)[C@H](NC(C)=O)[C@@H]1[C@H](O)[C@@H](C(=O)O)C[C@@H]1N=C(N)N,inactive
15,CC(C)[C@H](CO)Nc1nc(Nc2ccc(C(=O)O)c(Cl)c2)c2ncn(C(C)C)c2n1,inactive
16,OC[C@H]1O[C@@H](Oc2cc(O)cc(C=Cc3ccc(O)cc3)c2)[C@H](O)[C@@H](O)[C@H]1O,inactive
17,Cc1ccc(/C=N/NC(=O)c2ccccc2Oc2ccccc2)o1,inactive
18,O=c1cc(-c2cccc3c2Sc2ccccc2S3)oc(N2CCOCC2)c1,inactive
19,O=c1[nH]cnc2c1ncn2[C@H]1CC[C@@H](CO)O1,inactive
20,CO[C@@H](C(=O)N1Cc2[nH]nc(NC(=O)c3ccc(N4CCN(C)CC4)cc3)c2C1)c1ccccc1,0.935 µM (active)

# Reference: PubChem BioAssay (NCATS)
